Reference: PubChem BioAssay (EPA / NIEHS)
Records with an inconclusive call do not appear. The source made the active and inactive calls. How the source made its calls: active means hit-call score of the fitted dose curve at least 0.9, where 1 is the maximum; inconclusive means response in the unintended direction; inactive means score below 0.9.

Legend:
[1] = molecular target: rat Gamma-Aminobutyric Acid Type B Receptor (GABBR), Gabbr1 (gene 81657) (UniProt Q9Z0U4); assay: NVS_GPCR_rGABBR: NovaScreen (NVS) G Protein-Coupled Receptor Assay for rat Gamma-Aminobutyric Acid Type B Receptor (GABBR) (AID 2283301)
Sequence of rat Gamma-Aminobutyric Acid Type B Receptor (GABBR), Gabbr1 (gene 81657) (Q9Z0U4 whole entry, looked up): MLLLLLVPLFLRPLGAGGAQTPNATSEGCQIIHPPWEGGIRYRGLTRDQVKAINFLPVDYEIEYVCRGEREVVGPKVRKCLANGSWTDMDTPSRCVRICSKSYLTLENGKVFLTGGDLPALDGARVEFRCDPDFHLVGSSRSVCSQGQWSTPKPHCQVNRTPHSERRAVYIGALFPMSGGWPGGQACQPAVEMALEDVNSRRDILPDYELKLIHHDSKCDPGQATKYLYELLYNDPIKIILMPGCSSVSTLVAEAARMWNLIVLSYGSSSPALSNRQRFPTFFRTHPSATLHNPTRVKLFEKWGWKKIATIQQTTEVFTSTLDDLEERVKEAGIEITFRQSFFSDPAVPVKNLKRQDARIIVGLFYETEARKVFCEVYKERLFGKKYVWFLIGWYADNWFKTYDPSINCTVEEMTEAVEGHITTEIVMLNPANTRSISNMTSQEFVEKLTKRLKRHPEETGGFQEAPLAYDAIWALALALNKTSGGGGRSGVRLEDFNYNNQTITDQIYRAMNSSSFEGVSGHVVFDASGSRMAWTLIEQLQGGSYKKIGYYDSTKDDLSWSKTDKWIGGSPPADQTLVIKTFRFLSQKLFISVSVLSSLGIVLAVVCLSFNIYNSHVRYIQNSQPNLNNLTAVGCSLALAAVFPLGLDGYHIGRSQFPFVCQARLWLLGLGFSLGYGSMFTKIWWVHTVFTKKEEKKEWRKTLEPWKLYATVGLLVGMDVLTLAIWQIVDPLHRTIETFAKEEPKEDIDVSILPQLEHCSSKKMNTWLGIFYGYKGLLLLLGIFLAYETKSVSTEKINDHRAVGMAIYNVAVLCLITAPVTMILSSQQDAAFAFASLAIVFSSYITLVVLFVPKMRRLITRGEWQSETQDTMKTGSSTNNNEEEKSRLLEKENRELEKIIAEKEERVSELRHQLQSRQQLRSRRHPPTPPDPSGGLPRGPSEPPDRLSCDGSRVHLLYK
Summary of the method: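 Rat cortical membrane preparation, competitive radioligand binding for 1 h with filtration and scintillation readout. Actives from duplicate single-point 25 uM screening proceeded to concentration series with 50 uM top concentration.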

[2] = molecular target: rat Histamine Receptor (H3), Hrh3 (gene 85268) (UniProt Q9QYN8); assay: NVS_GPCR_rH3: NovaScreen (NVS) G Protein-Coupled Receptor Assay for rat Histamine Receptor (H3) (AID 2283303)
Sequence of rat Histamine Receptor (H3), Hrh3 (gene 85268) (Q9QYN8 whole entry, looked up): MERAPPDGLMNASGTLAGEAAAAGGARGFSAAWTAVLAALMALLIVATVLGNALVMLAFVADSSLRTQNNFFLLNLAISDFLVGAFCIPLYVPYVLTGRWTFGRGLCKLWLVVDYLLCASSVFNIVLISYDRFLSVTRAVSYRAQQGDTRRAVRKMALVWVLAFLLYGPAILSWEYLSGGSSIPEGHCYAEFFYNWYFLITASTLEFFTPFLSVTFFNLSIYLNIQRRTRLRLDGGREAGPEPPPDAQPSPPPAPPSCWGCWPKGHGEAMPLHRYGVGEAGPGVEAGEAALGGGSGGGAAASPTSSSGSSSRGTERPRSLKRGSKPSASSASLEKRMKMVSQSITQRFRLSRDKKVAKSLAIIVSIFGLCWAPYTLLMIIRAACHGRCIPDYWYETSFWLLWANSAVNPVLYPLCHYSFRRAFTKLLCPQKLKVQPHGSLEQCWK
Summary of the method: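 Filter-binding radioligand competition on rat forebrain membranes, 1 h incubation; compounds screened at 25 µM in duplicate and followed in concentration series to 50 µM, loss of bound signal vs DMSO.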

[3] = molecular target: Metabotropic glutamate receptor 1 (Rattus norvegicus) (UniProt P23385); assay: NVS_GPCR_rmMGluR1: NovaScreen (NVS) G Protein-Coupled Receptor Assay for rat Glutamate Metabotropic Receptor 1 (MGluR1) (AID 2283305)
Sequence of Metabotropic glutamate receptor 1 (Rattus norvegicus) (P23385 whole entry, looked up): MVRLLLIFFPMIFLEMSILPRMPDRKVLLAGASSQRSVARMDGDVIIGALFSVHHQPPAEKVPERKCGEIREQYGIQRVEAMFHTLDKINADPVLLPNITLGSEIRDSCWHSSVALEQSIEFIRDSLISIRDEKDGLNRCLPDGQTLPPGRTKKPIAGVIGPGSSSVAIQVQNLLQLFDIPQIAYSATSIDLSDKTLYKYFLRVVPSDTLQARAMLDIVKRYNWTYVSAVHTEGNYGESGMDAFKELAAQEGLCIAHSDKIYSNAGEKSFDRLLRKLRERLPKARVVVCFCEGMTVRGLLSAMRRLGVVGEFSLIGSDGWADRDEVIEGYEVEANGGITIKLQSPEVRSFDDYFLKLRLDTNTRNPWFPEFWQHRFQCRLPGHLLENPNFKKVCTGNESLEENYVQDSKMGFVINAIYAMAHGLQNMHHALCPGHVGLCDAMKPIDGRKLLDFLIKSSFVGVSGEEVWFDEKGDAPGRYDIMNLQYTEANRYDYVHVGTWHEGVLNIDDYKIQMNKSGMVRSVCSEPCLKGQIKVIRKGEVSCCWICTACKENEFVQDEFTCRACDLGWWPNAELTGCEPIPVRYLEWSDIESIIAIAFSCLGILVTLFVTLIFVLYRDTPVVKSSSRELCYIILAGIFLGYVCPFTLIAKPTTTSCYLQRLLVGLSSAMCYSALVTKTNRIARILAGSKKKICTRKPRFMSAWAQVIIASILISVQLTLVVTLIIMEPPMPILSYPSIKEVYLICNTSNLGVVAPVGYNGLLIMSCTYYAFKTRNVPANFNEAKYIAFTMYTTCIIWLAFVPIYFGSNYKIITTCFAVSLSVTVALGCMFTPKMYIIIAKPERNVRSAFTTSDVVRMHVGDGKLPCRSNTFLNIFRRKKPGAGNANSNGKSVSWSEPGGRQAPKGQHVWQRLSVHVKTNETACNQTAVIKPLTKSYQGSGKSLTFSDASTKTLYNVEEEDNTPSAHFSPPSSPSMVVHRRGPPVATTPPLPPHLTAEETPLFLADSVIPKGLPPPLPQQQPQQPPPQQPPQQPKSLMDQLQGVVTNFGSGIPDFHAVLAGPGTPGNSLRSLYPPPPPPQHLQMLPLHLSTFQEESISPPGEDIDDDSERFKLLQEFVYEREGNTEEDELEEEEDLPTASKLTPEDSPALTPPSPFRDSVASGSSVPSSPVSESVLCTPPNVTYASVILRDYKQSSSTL
Summary of the method: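 Binding to native receptor from rat cerebellum extract, measured as displacement of a radioligand (scintillation counting, filter separation) after 1 hour. Compounds tested at 25 uM in duplicate, then titrated to a 50 uM maximum.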

[4] = molecular target: rat Glutamate Metabotropic Receptor 5 (MGluR5), Grm5 (gene 24418) (UniProt P31424); assay: NVS_GPCR_rmMGluR5: NovaScreen (NVS) G Protein-Coupled Receptor Assay for rat Glutamate Metabotropic Receptor 5 (MGluR5) (AID 2283307)
Sequence of rat Glutamate Metabotropic Receptor 5 (MGluR5), Grm5 (gene 24418) (P31424 whole entry, looked up): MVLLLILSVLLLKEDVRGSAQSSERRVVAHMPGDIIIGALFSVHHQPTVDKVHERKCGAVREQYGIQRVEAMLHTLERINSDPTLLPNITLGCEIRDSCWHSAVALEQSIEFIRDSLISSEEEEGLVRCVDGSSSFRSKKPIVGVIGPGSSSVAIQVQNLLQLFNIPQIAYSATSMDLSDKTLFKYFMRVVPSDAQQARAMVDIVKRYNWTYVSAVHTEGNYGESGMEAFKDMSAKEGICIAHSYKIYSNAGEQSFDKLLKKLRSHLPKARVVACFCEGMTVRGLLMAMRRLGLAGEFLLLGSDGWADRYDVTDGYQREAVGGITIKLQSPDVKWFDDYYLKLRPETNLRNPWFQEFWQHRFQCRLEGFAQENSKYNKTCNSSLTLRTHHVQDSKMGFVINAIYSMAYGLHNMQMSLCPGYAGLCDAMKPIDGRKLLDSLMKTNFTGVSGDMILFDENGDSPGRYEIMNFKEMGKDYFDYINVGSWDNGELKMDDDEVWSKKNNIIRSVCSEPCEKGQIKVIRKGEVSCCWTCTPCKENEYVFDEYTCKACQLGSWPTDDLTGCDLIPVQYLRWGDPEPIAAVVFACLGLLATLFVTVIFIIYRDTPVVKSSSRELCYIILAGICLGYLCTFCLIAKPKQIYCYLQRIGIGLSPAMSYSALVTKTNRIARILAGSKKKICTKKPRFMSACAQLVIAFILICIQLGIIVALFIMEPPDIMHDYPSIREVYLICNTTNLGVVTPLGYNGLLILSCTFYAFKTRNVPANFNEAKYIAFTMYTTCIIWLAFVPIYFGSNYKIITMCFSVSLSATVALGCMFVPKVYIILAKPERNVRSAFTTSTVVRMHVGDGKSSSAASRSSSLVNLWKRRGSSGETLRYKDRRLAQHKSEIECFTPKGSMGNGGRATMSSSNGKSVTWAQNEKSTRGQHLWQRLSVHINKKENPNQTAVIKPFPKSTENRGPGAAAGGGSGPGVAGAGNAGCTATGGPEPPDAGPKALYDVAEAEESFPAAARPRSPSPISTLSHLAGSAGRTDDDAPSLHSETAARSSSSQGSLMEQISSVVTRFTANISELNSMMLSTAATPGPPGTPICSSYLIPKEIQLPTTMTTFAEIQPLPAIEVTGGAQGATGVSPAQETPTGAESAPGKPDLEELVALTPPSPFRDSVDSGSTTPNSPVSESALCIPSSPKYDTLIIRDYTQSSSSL
Protocol: NVS_GPCR_rmMGluR5 is a biochemical, single-readout assay that uses extracted gene-proteins from Rat whole brain in a tissue-based cell-free assay. Measurements were taken 1.5 hours after chemical dosing in a 48-well plate.NVS_GPCR_rmMGluR5 is one of one assay component(s) measured or calculated from the NVS_GPCR_rmMGluR5 assay. It is designed to make measurements of radioligand binding, a form of binding reporter, as detected with scintillation counting signals by Filter-based radiodetection technology.Data from the assay component NVS_GPCR_rmMGluR5 was analyzed into 1 assay endpoint. This assay endpoint, NVS_GPCR_rmMGluR5, was analyzed in the positive analysis fitting direction relative to DMSO as the negative control and baseline of activity. Using a type of binding reporter, loss-of-signal activity can be used to understand changes in the binding as they relate to the gene Grm5. Furthermore, this assay endpoint can be referred to as a primary readout, because the performed assay has only produced 1 assay endpoint. To generalize the intended target to other relatable targets, this assay endpoint is annotated to the gpcr intended target family, where the subfamily is metabotropic glutamate receptor. […]

[5] = molecular target: rat Neurotensin Receptor (NTS), Ntsr1 (gene 366274) (UniProt P20789); assay: NVS_GPCR_rNTS: NovaScreen (NVS) G Protein-Coupled Receptor Assay for rat Neurotensin Receptor (NTS) (AID 2283308)
Sequence of rat Neurotensin Receptor (NTS), Ntsr1 (gene 366274) (P20789 whole entry, looked up): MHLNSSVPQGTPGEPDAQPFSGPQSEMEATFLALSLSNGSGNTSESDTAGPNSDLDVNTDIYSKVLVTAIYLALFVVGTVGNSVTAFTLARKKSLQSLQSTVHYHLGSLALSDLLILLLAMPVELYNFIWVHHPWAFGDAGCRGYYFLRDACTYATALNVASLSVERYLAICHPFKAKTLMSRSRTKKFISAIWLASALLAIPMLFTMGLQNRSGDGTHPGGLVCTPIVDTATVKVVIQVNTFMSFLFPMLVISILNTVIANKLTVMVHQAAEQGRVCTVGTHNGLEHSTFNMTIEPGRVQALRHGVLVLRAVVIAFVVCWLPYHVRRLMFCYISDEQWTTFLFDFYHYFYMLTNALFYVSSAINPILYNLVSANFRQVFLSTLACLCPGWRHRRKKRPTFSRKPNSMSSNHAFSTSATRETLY
Summary of the method: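 Single-point duplicates at 25 uM, then concentration series to 50 uM max for hits, measured radioligand displacement on rat forebrain membrane preparations. Bound label counted by filtration scintillation at 1 h; signal loss relative to DMSO fitted.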

[6] = molecular target: rat Neurokinin-3 Receptor (NK3), Tacr3 (gene 24808) (UniProt P16177); assay: NVS_GPCR_rNK3: NovaScreen (NVS) G Protein-Coupled Receptor Assay for rat Neurokinin-3 Receptor (NK3) (AID 2283310)
Sequence of rat Neurokinin-3 Receptor (NK3), Tacr3 (gene 24808) (P16177 whole entry, looked up): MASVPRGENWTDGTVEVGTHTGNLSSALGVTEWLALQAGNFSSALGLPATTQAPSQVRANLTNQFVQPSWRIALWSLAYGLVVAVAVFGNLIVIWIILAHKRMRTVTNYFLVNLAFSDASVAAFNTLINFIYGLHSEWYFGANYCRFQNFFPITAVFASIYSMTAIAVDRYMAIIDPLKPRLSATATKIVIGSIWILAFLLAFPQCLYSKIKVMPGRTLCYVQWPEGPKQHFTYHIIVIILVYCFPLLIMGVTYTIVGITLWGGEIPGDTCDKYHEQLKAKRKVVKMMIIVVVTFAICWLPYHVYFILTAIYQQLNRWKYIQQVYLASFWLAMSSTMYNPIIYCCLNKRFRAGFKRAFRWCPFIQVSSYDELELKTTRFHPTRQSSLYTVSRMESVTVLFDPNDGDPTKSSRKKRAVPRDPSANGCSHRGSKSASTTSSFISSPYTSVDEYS
Summary of the method: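 Filter-based radioligand displacement on rat cortex membrane preparations, read by scintillation 2 h post-dose. Chemicals first tested in duplicate at 25 uM; actives followed up in concentration series with a 50 uM maximum.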

CS(=O)(=O)c1ccc(C(=O)C2C(=O)CCCC2=O)c([N+](=O)[O-])c1
outcome [1]: inactive

CCNP(=S)(OC)O/C(C)=C/C(=O)OC(C)C (stereo not drawn)
outcome [1]: inactive

CCCN(CC)CC1COC2(CCC(C(C)(C)C)CC2)O1 (stereo not drawn)
AC50 [2]: 12.2 µM (active)

O=C1C2CC=CCC2C(=O)N1SC(Cl)(Cl)Cl (stereo not drawn)
outcome [2]: inactive
AC50 [3]: 25 µM (active)

Nc1c(Cl)c(Cl)nc(C(=O)O)c1Cl
outcome [4]: inactive

O=C(Nc1ccccc1-c1ccc(Cl)cc1)c1cccnc1Cl
outcome [5]: inactive

CCCCC(C#N)(Cn1cncn1)c1ccc(Cl)cc1 (stereo not drawn)
outcome [6]: inactive
